The text below walks through data of PubChem BioAssay (EPA / NIEHS).

As usually defined, the AC50 is the midpoint of the concentration-response curve, whichever way the signal moves.

Inconclusive results are not listed. Active and inactive are the calls of the source. Rule for the calls, unless noted: active = hit-call score of the fitted dose curve at least 0.9, where 1 is the maximum; inactive = score below 0.9.

Assay [1] can be described thus: CCTE_Harrill_HTTr_Viability_MCF7: CCTE's 6-hour Cell Viability Assessment for the High-Throughput Transcriptomics (HTTr) Platform, in MCF-7 cells cultured in DMEM + 10% fetal bovine serum, Harrill Lab (AID 2284010). The procedure, abridged: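 Read-out is propidium iodide gain of signal by high-content imaging, reflecting membrane integrity loss. Measurements are taken 6 h after dosing, eight concentrations per chemical, with DMSO serving as baseline for bidirectional curve fitting.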

A short description of assay [2]: CCTE_Harrill_HTTr_Apoptosis_MCF7: CCTE's 6-hour Apoptosis Assessment for the High-Throughput Transcriptomics (HTTr) Platform, in MCF-7 cells cultured in DMEM + 10% fetal bovine serum, Harrill Lab (AID 2284011). In a few lines:
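High-content imaging of CellEvent Caspase 3/7 Green signal follows a six-hour exposure, with eight concentrations per chemical. MCF-7 cells grown in DMEM plus 10% fetal bovine serum; activity fitted in both directions against DMSO.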

Assay [3] in a line: CCTE_Harrill_HTTr_CellCount_MCF7: CCTE's Cell Proliferation Assessment for the High-Throughput Transcriptomics (HTTr) Platform, Harrill Lab (AID 2284012; active = hit-call score of the fitted dose curve at least 0.9, where 1 is the maximum;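 note: cells exposed to compound for six hours; intended direction is loss of nuclei count meaning fewer cells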). In a few lines: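 Cell count served as viability reporter: loss of Hoechst-stained nuclei, counted by high content imaging, marks decreased growth or survival. Exposure was 6 h in MCF-7 cells across eight concentrations, with DMSO as baseline.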

Assay [4] concerns the target Estrogen receptor (Homo sapiens) (UniProt P03372). Put plainly: CCTE_Deisenroth_AIME_96WELL_LUC_Active: CCTE's 96-well Estrogen Receptor Transactivation Assay with AIME metabolic competence (ERTA luciferase; metabolism positive), Deisenroth Lab (AID 2284023; active = hit-call score of the fitted dose curve at least 0.9, where 1 is the maximum). The procedure, abridged:
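Metabolism-positive mode: induced rat hepatic S9 in alginate microspheres conditions test solutions (0.002 - 200 uM, 10 points) for 2 hours. VM7Luc4E2 ER luciferase reporter cells then exposed 24 h; positive-direction fit against 17beta-estradiol, n=4 typical.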

Estrogen receptor (Homo sapiens), sequence (P03372 whole entry, looked up): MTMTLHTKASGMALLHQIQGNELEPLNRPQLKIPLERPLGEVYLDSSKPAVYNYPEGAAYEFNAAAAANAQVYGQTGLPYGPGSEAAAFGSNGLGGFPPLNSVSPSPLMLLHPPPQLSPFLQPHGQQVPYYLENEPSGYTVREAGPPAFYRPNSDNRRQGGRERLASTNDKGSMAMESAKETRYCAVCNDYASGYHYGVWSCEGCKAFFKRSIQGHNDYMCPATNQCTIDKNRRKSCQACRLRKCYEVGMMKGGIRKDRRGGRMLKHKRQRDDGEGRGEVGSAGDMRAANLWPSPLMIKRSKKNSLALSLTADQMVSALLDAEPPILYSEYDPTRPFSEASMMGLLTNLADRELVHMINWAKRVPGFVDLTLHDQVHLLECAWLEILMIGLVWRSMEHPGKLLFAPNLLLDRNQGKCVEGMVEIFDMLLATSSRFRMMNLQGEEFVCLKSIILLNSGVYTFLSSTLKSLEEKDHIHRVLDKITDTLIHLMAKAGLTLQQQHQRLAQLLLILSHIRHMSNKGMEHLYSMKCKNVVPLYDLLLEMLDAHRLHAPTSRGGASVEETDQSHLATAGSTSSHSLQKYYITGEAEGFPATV

With `COc1cc(O)c(C(=O)c2ccccc2)cc1S(=O)(=O)O`, the result in assay [1], in assay [2] and in assay [3] was inactive.

On to `CCCCCCCO`, for which the outcome in assay [1], in assay [2] and in assay [3] was inactive.

Consider `CC(C=O)c1ccccc1` (stereo unspecified), for which the result in assay [1], in assay [2] and in assay [3] was inactive.

On to `N=C1C=CC(=C(c2ccc(N)cc2)c2ccc(N)cc2)C=C1`, for which the AC50 in assay [1] is 1060 nM (active). The result in assay [2] was inactive.

For the compound `O=C(Oc1ccccc1)c1ccccc1O`, the outcome in assay [1], in assay [2] and in assay [3] was inactive.

`Nc1ncnc2nc[nH]c12`: the outcome in assay [1], in assay [2] and in assay [3] was inactive.

For `CCCCCC(=O)OCC`, the outcome in assay [1] and in assay [2] was inactive.

As for `CCOC(=O)C1=NN(c2ccc(Cl)cc2Cl)C(C)(C(=O)OCC)C1` (stereo unspecified), the result in assay [1] and in assay [2] was inactive.

`CCCCCCC=O`: the result in assay [1], in assay [2] and in assay [3] was inactive.

Regarding `CC(C)OC(=O)c1ccccc1`, the outcome in assay [1], in assay [2] and in assay [3] was inactive.

Consider `CC(=O)OCC=C(C)C`, for which the result in assay [1], in assay [2] and in assay [3] was inactive.

On to `Nc1ccc(C(=O)O)cc1`, for which the result in assay [1] and in assay [2] was inactive.

With `C1CCSC1`, the result in assay [1] and in assay [2] was inactive.

`CCOC(=O)C1=NOC(c2ccccc2)(c2ccccc2)C1`: the outcome in assay [1], in assay [2] and in assay [3] was inactive.

`Cc1c[nH]c(=O)[nH]c1=O`: the outcome in assay [1] and in assay [2] was inactive.

Regarding `Cn1ccnc1`, the outcome in assay [1] and in assay [2] was inactive.

`c1ccc2cnccc2c1`: the outcome in assay [1], in assay [2] and in assay [3] was inactive.

In the case of `Clc1cc(Cl)c(Cl)c(Cl)c1Cl`, the outcome in assay [1] and in assay [2] was inactive.

`CCCCCCO`: the outcome in assay [1] and in assay [2] was inactive.

Consider `O=C(O)CCCC(=O)O`, for which the result in assay [1], in assay [2] and in assay [3] was inactive.

As to `O=C(O)CCC(=O)O`, the result in assay [1], in assay [2] and in assay [3] was inactive.

Take `NNS(=O)(=O)c1ccc(Oc2ccc(S(=O)(=O)NN)cc2)cc1`: the result in assay [1] and in assay [2] was inactive.

As for `Fc1ccc(Br)cc1`, the result in assay [1], in assay [2] and in assay [3] was inactive.

In the case of `O=C(O[C@@H]1Cc2c(O)cc(O)cc2O[C@@H]1c1cc(O)c(O)c(O)c1)c1cc(O)c(O)c(O)c1`, the outcome in assay [1], in assay [2] and in assay [3] was inactive.

For the compound `COc1ccc(-c2coc3cc(O)cc(O)c3c2=O)cc1`, in assay [1], the outcome was inactive. For the same compound, the AC50 in assay [4] was 2140 nM (active).

As for `CC(=O)/C=C/C1C(C)=CCCC1(C)C` (stereo unspecified), the result in assay [1] was inactive.

Take `Cc1cccc(C(C)(C)C)c1O`: the call in assay [4] was inactive.
